Outcome data for 40 compounds are collected here from PubChem BioAssay (EPA / NIEHS).

Inconclusive results are not listed. The source made the active and inactive calls. The calls were made as follows: active = hit-call score of the fitted dose curve at least 0.9, where 1 is the maximum; inconclusive = response in the unintended direction; inactive = score below 0.9.

For the assay, the target named is Androgen receptor (Homo sapiens) (UniProt P10275). Kind of assay: ATG_AR_TRANS: Attagene TRANS-FACTORIAL HepG2 Assay for human Androgen Receptor (AR) (AID 2282973). The note with it: HepG2 Attagene TRANS-FACTORIAL AR reporter transcription. In a few lines: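 Chimeric nuclear receptor–Gal4 activity was assessed in human HepG2 hepatocytes after 24 h chemical dosing. Induced reporter mRNA was detected via labelled RT-PCR fragments on capillary electrophoresis, and gain of signal was analysed against DMSO.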
Sequence of Androgen receptor (Homo sapiens) (P10275 whole entry, looked up, the tested form may be a part): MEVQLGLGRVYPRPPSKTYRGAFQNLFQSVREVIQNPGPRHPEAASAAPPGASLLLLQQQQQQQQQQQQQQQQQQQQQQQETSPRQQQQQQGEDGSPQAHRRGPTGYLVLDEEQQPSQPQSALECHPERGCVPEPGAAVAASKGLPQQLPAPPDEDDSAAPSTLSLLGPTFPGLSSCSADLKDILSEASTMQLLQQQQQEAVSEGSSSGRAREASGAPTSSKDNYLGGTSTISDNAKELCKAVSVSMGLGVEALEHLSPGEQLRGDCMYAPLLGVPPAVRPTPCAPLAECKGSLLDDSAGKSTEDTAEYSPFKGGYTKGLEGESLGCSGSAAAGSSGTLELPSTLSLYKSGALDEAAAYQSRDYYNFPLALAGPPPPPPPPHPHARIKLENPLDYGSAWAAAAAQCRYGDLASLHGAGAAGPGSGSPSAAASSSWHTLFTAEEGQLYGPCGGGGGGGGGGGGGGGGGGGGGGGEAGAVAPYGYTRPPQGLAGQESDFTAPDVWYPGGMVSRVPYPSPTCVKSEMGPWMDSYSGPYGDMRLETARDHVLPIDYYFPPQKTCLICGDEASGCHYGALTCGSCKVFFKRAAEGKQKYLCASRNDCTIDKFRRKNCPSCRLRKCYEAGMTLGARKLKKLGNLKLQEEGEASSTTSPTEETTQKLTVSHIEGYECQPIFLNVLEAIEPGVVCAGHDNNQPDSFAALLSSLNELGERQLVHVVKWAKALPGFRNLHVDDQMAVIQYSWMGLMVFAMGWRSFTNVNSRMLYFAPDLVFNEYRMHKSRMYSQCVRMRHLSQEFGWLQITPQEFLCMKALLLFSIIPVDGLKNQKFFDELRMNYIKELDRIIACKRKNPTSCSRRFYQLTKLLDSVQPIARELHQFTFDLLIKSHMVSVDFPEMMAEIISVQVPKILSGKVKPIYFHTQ
Take `Nc1ccc(N)c2c1C(=O)c1ccccc1C2=O`: the compound was classed as inactive.

With `CCCCCCCCCCC`, the outcome was inactive.

For `Cc1ccc(C)c(OCCCC(C)(C)C(=O)O)c1`, the compound was called inactive.

In the case of `O=C(Cl)C(F)(F)C(F)(F)C(F)(F)C(F)(F)C(F)(F)C(F)(F)C(F)(F)F`, the call was inactive.

For `CCCCC(CC)COC(=O)/C=C/c1ccc(OC)cc1` (stereo not given), the compound was called inactive.

Regarding `[Co]`, the result was inactive.

In the case of `c1ccc(-c2ccccn2)nc1`, the call was inactive.

As to `C=CCOCC(CO)(CO)CO`, the compound was classed as inactive.

Consider `Nc1c(Cl)cc(Cl)cc1[N+](=O)[O-]`, for which the call was inactive.

As for `c1ccc2cc(Nc3ccc(Nc4ccc5ccccc5c4)cc3)ccc2c1`, the outcome was inactive.

For `OCc1c[nH]c2ccccc12`, the compound was classed as inactive.

As for `CCCCC/C=C\CCC=O`, the compound was classed as inactive.

Turning to `C=COC(=O)C(C)(C)CCCCCC`, the compound was called inactive.

For the compound `FC(F)=C(F)C(F)(F)C(F)(F)C(F)(F)C(F)F`, the compound was called inactive.

`CC(C)c1ccc2cc(C(C)C)ccc2c1`: the result was inactive.

As to `OCC1CCC(CO)CC1` (stereo not given), the compound was classed as inactive.

For the compound `O=C(c1ccccc1)c1ccc(Cl)cc1`, the call was inactive.

For the compound `CC(C)(C)c1cc(O)c(C(C)(C)C)cc1O`, the call was inactive.

Take `OCCN1CN(CCO)CN(CCO)C1`: the outcome was inactive.

For the compound `CC(C)CCOCc1ccccc1`, the outcome was inactive.

Turning to `O=C(O)C(F)(F)OC(F)(F)C(F)(F)OC(F)(F)C(F)(F)OC(F)(F)C(F)(F)C(F)(F)C(F)(F)F`, the call was inactive.

For `COc1ccc(O)cc1`, the call was inactive.

With `Cc1cc(=O)[nH]c(C(C)C)n1`, the compound was classed as inactive.

With `CCc1cccc(C)c1N(C(=O)C(=O)O)C(C)COC` (stereo not given), the outcome was inactive.

Regarding `CCCCCCCCCCCCCC(=O)OCC(O)CO` (stereo not given), the compound was classed as inactive.

In the case of `CC(=O)CC(=O)Nc1ccc(C)cc1C`, the call was inactive.

With `CC(=O)c1ccc[nH]1`, the outcome was inactive.

Turning to `O=C(NCc1ncc(C(F)(F)F)cc1Cl)c1c(Cl)cccc1Cl`, the call was inactive.

As for `CC(C)(C)c1cc(CCC(=O)NCCCCCCNC(=O)CCc2cc(C(C)(C)C)c(O)c(C(C)(C)C)c2)cc(C(C)(C)C)c1O`, the compound was called inactive.

As to `CC(=O)OCc1ccccc1`, the call was inactive.

Regarding `CO[Si](C)(CCC(F)(F)C(F)(F)C(F)(F)C(F)(F)C(F)(F)C(F)(F)F)OC`, the call was inactive.

Take `CCCCCCc1ccc(N)cc1`: the outcome was inactive.

Turning to `CCOc1cccc(-n2cc(C(=O)N3CCN(c4cc(C(=O)O)c5ccccc5c4)CC3)nc2-c2ccc(C)cc2)c1`, the compound was classed as inactive.

As to `Cc1ccc2ccc3ccc(C)cc3c2c1`, the compound was called inactive.

For `C=CC(=O)OCCOC(=O)C=C`, the call was inactive.

In the case of `CCCCCCCCCC[N+](C)(C)[O-]`, the call was inactive.

In the case of `O=[N+]([O-])c1cc(C(F)(F)F)ccc1Cl`, the outcome was inactive.

Regarding `O=C=Nc1cccc2c(N=C=O)cccc12`, the call was inactive.

`O=C(NO)c1ccccc1`: the call was inactive.

In the case of `CCCCCCOC(=O)c1ccccc1O`, the result was inactive.
